Source: the OligoGym collection

What follows are sequences tested against AHCY (assay: pooled miR-30 sensor sort-seq; sequence = guide strand). Settings: shRNA.
Note: reference of the scale not given here.

Sequence | sensor-assay potency score (higher = more potent)
TTCATCTGCTCAAAGTGCCGGC | -0.375
TAACAGTCTATTCTAACCCCTG | -0.522
TTGCTTCTCAGTTAGCTTGGTC | -0.044
TCGATCTGCGCCATCACCTGGT | -0.451
TAGAGGTTGTCAAACTTGCTCT | -0.554
TTAACAGTCTATTCTAACCCCT | -0.371
TCGGCCAGCAGGATGATGCGGC | -0.886
TTCAGCCACTGCCTCATCCAGC | -0.886
TTGATGGGGTCAATCTCGGTGA | -1.04
ATGATGTCAATACAGCCTGTGG | -1.59
TTAGCTTGGTCAACTTCACATT | -0.84
TTGGTGTGGATGAGGTTGGTGA | -1.01
TCTTTTAACATTATAGGCCAAA | -1.21
TTGATGTTCACCTTCTCCACGG | 0.235
TATAAGTCCACAGACCAGGTGA | 0.25
TAGCTTGGTCAACTTCACATTC | -1.21
TTGTAGAGGTTGTGGACCCCAG | -0.72
ACACACAATGGCATCATCCTTC | -0.521
TCATCTTGTAGAGGTTGTGGAC | -0.726
ATCTCGGTGATGATGACGCGGG | -1.23
AAACTTGCTCTTGGTGACGGAG | -1.03

These sequences were tested against AHDC1 in the same assay as above. Settings: shRNA.

Sequence | sensor-assay potency score (higher = more potent)
TTGGGTACCATGTAGCCACCGG | -0.207
TTTGCGGGTAGAGACCACTGGG | -0.394
TTGTATGTGGTCTTGTTCCGCC | -0.176
ATGCTTGCCATCAAGCTCGGGA | -0.78
TTCTTCATCTTCAGCAGCGGGG | -0.945
TCTGGTTCCAGTTGTAGCCGGG | 0.572
TAGCTTGCTGCTCGTCCTGGTG | -0.838
AACTCTGGGACTGAGACCGGGC | -0.558
TTGCTGTTAGCGCAGTCCTGGC | -1.57
TTGCGGGTAGAGACCACTGGGG | -0.627
TTTGTATGTGGTCTTGTTCCGC | 0.223
TTGAACTGGGTGCTGTCGGAGG | -0.689

What follows are sequences tested against AIG1 in the same assay as above. Settings: shRNA.

Sequence | sensor-assay potency score (higher = more potent)
TTCGGGTATATCATCTCTCTGT | -0.249
TTGGAAACAACTGTATTCTATG | -0.738
TTTGGAAACAACTGTATTCTAT | -0.0597
TAGAGCAGTAAGACAGCAGGAT | 0.285
TTATCAGTAATGACTTTGGGAA | -0.914
ATAAAGGGCAGAACCGTCGTGT | 0.238
TTCTTTAACACACAGTGAGGGT | -0.962
